Reference: PubChem BioAssay (NCI)
About 83,000 compounds went through this panel and 20% of them were active in at least one assay; those are over-represented in the sample as a whole.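 Cell lines were cultured in 96-well plates, exposed to a single compound concentration, and assessed for percent growth 48 hours later.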 Values without a mark were called inactive. Calls of active or inactive are those of the source. How the source made its calls: active means growth percent below 10; inactive means the rest.

What was measured:
Experiment in all cases: NCI-60 one-dose screen, 48 h (100 = growth as untreated, 0 = no growth, -100 = all killed)
Settings in all cases: 10 µM unless noted
HCT-15 colon = tested on: HCT-15 colon
HT29 colon = tested on: HT29 colon
SNB-75 CNS = tested on: SNB-75 CNS
SNB-19 CNS = tested on: SNB-19 CNS
U251 CNS = tested on: U251 CNS
PC-3 prostate = tested on: PC-3 prostate
SK-MEL-5 melanoma = tested on: SK-MEL-5 melanoma
UACC-62 melanoma = tested on: UACC-62 melanoma
LOX IMVI melanoma = tested on: LOX IMVI melanoma
SK-MEL-28 melanoma = tested on: SK-MEL-28 melanoma

Row | Compound | growth (HCT-15 colon) | growth (HT29 colon) | growth (SNB-75 CNS) | growth (SNB-19 CNS) | growth (U251 CNS) | growth (PC-3 prostate) | growth (SK-MEL-5 melanoma) | growth (UACC-62 melanoma) | growth (LOX IMVI melanoma) | growth (SK-MEL-28 melanoma)
1 | COc1ccc2c(c1)c(-c1nc(-c3c[nH]c4ccncc34)cs1)cn2C | -54.2% (active) | -72.1% (active) | -97.5% (active) | -58.9% (active) | -91.9% (active) | -81.1% (active) | -97.4% (active) | -75.8% (active) | -93.3% (active) | -95.7% (active)
2 | CC(C)=CC(=O)OCC(=O)O[C@@H]1C[C@]2(C(C)C)O[C@@]1(C)[C@@H]1CC[C@@H](C)[C@H]1[C@@H]2OC(=O)/C=C/c1ccccc1 | 86.8% | 85.8% | 88.7% | 99.3% | 81.8% | 63.7% | 90.5% | 78.5% | 86.9% | 103%
3 | COc1ccc(Nc2ncc(Br)c(NCCCNC(=O)C3CCCC3)n2)cc1 | 37.1% | 47.5% | 51.1% | 35.2% | 27.2% | 44% | 67.5% | 46.2% | 11% | 57.2%
4 | O=C1/C(=C/c2ccc([N+](=O)[O-])cc2)COc2ccc(O)cc21 | 28.3% | 4.43% (active) | 83.4% | 91.4% | 66.1% | 88.3% | 94% | 76.3% | 1.76% (active) | 108%
5 | COc1ccc2cc1Oc1ccc(cc1)C[C@H]1c3c(cc4c(c3Oc3cc5c(cc3OC)CCN(C)[C@@H]5C2)OCO4)CCN1C | 27% | 4.38% (active) | 71.4% | 75.9% | 26.8% | 43.9% | -97% (active) | 34.4% | -41.7% (active) | -54.9% (active)
6 | Cc1cccc(CNc2c3ccccc3nc3ccccc23)c1 | 15.9% | 5.15% (active) | 37% | 29.7% | 23.7% | 24.9% | 19.8% | 42.8% | 6.25% (active) | 58.8%
7 | COc1ccc(/C=C(\C#N)n2nnc3cc(F)c(F)cc32)cc1 | 29.9% | 6.99% (active) | 70.9% | 59.1% | 72.4% | 41.2% | 52.2% | 29.6% | 47.1% | 58.1%
8 | Nc1c(C(=O)Nc2ccccc2C(F)(F)F)sc2nc3c(cc12)CCC3 | 97.3% | 94.3% | 97.4% | 98.4% | 93.9% | 100% | 98.6% | 81% | 110% | 94.5%
9 | O=S(=O)(Nc1cc(Cl)ccc1Cl)c1ccc(-c2cnc(C3CC3)o2)cc1 | 26.2% | 5.45% (active) | -8.98% (active) | 31.7% | 30.2% | 38.3% | 31.1% | 33.2% | 35.8% | 63.2%
10 | Nc1nc2ccccc2c2c1S(=O)(=O)c1ccc(Cl)cc1C2=O | 1.95% (active) | 7.01% (active) | 24.5% | 48.8% | 11.9% | 16.5% | 28.5% | 24.7% | 8.26% (active) | 34.5%
11 | COc1cc2c(c(OC)c1OC)CCC(c1cccc(C(=O)Nc3ccc(C#N)cc3)c1)O2 (stereo not given) | 59.7% | 69.3% | 57.3% | 58.7% | 64.2% | 14% | -12.7% (active) | 24.6% | 39.5% | 58.8%
12 | Nc1nc2ccccc2c2c(=O)c3cccc(Cl)c3sc12 | 59% | 92.7% | 89.2% | 92.6% | 77.3% | 78.5% | 96.3% | 85.7% | 90.2% | 108%
13 | C=CCn1c(C)nc2ccc(Nc3nc(Nc4ccc5nc(C)n(CC=C)c5c4)c4ccccc4n3)cc21 | -51.7% (active) | -96.7% (active) | -95.2% (active) | 30.6% | -94.2% (active) | -47.8% (active) | -94.2% (active) | -87% (active) | -88.6% (active) | -96% (active)
14 | COc1ccc(NC(=O)c2sc3nc(C)c(C(=O)/C=C/c4ccccc4)cc3c2N)cc1 | 0.101% (active) | 0.196% (active) | 12.2% | 10.6% | 1.8% (active) | 52.6% | 74.3% | 51.8% | -74.7% (active) | 85.7%
15 | CCOc1ccc(NC(=O)CSc2oc(-c3ccccc3)nc2S(=O)(=O)c2ccc(C)cc2)cc1 | 63.8% | 50.9% | 45.3% | 70.7% | 41.2% | 62.3% | 81.2% | 66.2% | 54.1% | 79.3%
16 | Cc1cccc(/C=C/c2c(C(=O)/C=C/c3ccccc3)c(C)nc3ccccc23)c1 | -58.8% (active) | -24.2% (active) | -9.89% (active) | -80.5% (active) | -94.1% (active) | 8.27% (active) | -58.1% (active) | -67.3% (active) | -86.1% (active) | -61.8% (active)
17 | O=c1scc(-c2ccc(C(F)(F)F)cc2)s1 | 93.4% | 89.4% | 63.5% | 91.8% | 95.2% | 87.8% | 97% | 84.1% | 103% | 102%
18 | CC/C=C\C[C@H](O)C/C=C1/C(=O)C=C[C@@H]1C/C=C\CCCC(=O)N(C)C | -21.8% (active) | -71.5% (active) | 72.2% | 27.1% | -31% (active) | 2.37% (active) | -88.6% (active) | -31.6% (active) | -84.3% (active) | 21.5%
19 | Cc1[nH]c(=O)[nH]c(=O)c1Br | 106% | 131% | 91.6% | 98% | 98.2% | 97.9% | 112% | 97.3% | 104% | 114%
20 | Cc1cc(=O)n(C(=O)Nc2ccccc2Cl)c2cc(O)ccc12 | 107% | 108% | 93.7% | 97% | 98.6% | 93.6% | 101% | 101% | 99.1% | 107%
21 | O=C(CN1CCCCC1)Nc1nc(-c2cc3ccccc3oc2=O)cs1 | 102% | 100% | 82.4% | 100% | 97.4% | 97.8% | 96% | 91.7% | 101% | 102%
22 | C/C(Cc1ccc(Cl)cc1)=C(\c1ccc(O)cc1)c1ccc(Cl)cc1 | 85.3% | 90.9% | 94.7% | 104% | 102% | 71.8% | 100% | 84.6% | 89.9% | 95.1%
23 | c1ccc(Cn2cc3c(c2)-c2oncc2CC3)cc1 | 26.2% | 7.96% (active) | 19% | 35.7% | 28.9% | 31.9% | 39.3% | 23.6% | 45.5% | 53.9%
24 | C=CCn1c(SCC(=O)Nc2ccc(C(=O)/C=C/c3ccc(Cl)cc3)cc2)nnc1-c1ccc(Br)cc1 | 81.2% | 67.5% | 75.6% | 77.8% | 79.5% | 68% | 82.7% | 71% | 77.7% | 105%
25 | Cc1ccc(CNc2ccc3nc(CCC4CCCCC4)[nH]c3c2)cc1 | 12.7% | 9.91% (active) | 79.7% | 58.4% | 29.8% | 38.5% | -19.5% (active) | 32.9% | 50.1% | 38.5%
26 | CCN(CC)S(=O)(=O)c1ccc(S(=O)(=O)N2CCC[C@@H](C(=O)N3CCN(c4nc(C(C)C)no4)CC3)C2)cc1 | 92.2% | 87.8% | 56.4% | 64.2% | 85.3% | 76.2% | 17.2% | 59.7% | 54% | 91%
27 | CCOC(=O)c1cc(C(=O)c2cc(OC)c(OC)c(OC)c2)n2ncccc12 | 24% | 3.66% (active) | 34% | 38.9% | 14.8% | 21.1% | 25.9% | 29.5% | 42.5% | 67.7%
